In the library only some 5.5% were active in any assay of this set; here they are far more common.
MBNL1-CUG inh: inhibitors of human MBNL1 binding to CUG repeat RNA | 280,000 tested, 0.036% active | Potency, µM (highest dose often 57.5 µM), actives largely listed as inhibitors | TR-FRET MBNL1-His/biotin-(CUG)12 binding, 665/545 ratio | AID 2675; active = well fitted inhibition curve with a large enough effect in the signal ratio, with a control signal flat, not every such curve was filed as active; inconclusive = small, poorly fitted or top-dose-only effect, or effect the other way, or a change in a side signal; inactive = no such curve, though single readings can be large or run the other way; the % refers to the signal ratio
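TR-FRET readout: Ex 340 nm, 665/545 nm emission ratio, normalized to buffer-only (basal) and MBNL1-(CUG)12 controls. Complex of MBNL1-His with Biotin-(CUG)12, compounds 92 nM–58 uM, incubated 60 min at room temperature.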
Six1-Eya2 inh: blocks human Six1 binding to Eya2. Q15475+O00167. activity change, % (concentration not given with the values). 360,000 tested, 0.56% active. AlphaScreen GST-Six1/His-Eya2 binding, biochemical; active compounds read low; in the data active = activity change below about -65%; inconclusive = mostly about -30% to -63%
Target sequence (O00167 whole entry, looked up): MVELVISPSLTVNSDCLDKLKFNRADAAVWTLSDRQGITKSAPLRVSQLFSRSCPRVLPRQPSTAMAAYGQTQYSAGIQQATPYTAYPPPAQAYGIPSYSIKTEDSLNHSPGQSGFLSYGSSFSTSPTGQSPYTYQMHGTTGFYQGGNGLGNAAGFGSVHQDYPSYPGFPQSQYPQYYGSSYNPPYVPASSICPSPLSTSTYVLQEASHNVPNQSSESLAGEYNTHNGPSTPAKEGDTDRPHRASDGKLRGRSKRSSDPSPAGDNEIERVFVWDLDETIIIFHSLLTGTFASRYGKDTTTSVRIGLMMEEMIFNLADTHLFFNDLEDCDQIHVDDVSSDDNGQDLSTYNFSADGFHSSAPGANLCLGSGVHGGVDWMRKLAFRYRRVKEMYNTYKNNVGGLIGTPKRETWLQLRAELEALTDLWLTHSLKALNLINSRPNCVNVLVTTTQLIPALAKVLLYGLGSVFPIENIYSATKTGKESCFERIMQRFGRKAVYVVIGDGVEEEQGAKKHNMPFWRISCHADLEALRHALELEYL
Target sequence (Q15475 whole entry, looked up): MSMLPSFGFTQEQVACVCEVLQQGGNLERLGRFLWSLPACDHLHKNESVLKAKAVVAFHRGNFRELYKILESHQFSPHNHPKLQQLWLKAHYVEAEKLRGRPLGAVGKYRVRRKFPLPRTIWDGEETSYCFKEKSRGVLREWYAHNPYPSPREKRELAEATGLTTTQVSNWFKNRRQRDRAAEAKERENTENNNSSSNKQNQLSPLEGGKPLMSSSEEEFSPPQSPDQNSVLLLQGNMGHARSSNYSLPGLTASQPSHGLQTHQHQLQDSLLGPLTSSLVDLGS
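AlphaScreen with GST-Six1 and His-Eya2 (5X mix: 250 nM and 500 nM), glutathione donor and nickel acceptor beads; buffer 50 mM Tris pH 8.0, 300 mM NaCl, 1 mM TCEP; 1 h at 37 C in the dark.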
CtBP-E1A inh: CtBP/E1A binding inhibition; AlphaScreen GST-E1A/His-CtBP binding, 1536-well; active compounds read low; activity change, % (no concentration beside the values); 340,000 tested, 0.49% active; in the data active = activity change below about -65%; inconclusive = mostly about -30% to -63%
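Homogeneous bead-based format: GST-tagged E1A captured on glutathione donor beads, His-tagged CtBP on nickel acceptor beads; compounds precede bead addition by 2 h at 37 °C.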
VP16 counter: counter-screen for ROR gamma inhibitors: Gal4-VP16 reporter. AID 2546. Drosophila S2 Gal4-VP16 UAS-luciferase, luminescence, 20 h. 310,000 tested, 3.5% active. Potency, µM (titrated, usually from 53.6 µM), hits mostly inhibitors;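 also: Gal4-VP16 expression switched on by copper sulfate through the metallothionein promoter; nearly all actives have a fitted effect of over 50% in size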
RORg inh: inhibitors of mouse ROR gamma transcriptional activity | 310,000 tested, 5.4% active | Potency, µM (doses to about 53.6 µM), most hits filed as inhibitors | Drosophila S2 Gal4-RORgamma UAS-luciferase reporter, 20 h | P51450; also: nearly all actives have a fitted effect of over 60% in size
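Stably transfected Drosophila Schneider cells are the test system, with ROR gamma fused to Gal4 and luciferase under UAS control; luminescence is read after 20 hr of 700 uM copper sulfate induction at ambient temperature.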
CBFb-RUNX1 inh: blocks binding between human CBF-beta and RUNX1. 230,000 tested, under 10 active. Potency, µM (top dose mostly 59.8 µM), usual class: inhibitors. AID 1477. Q01196+Q13951. AlphaScreen CBFb-His/RUNX1-biotin binding, biochemical
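CBFb-His/RUNX1-biotin, 30 nM each, preincubated 20 min RT; compound 15 min RT; Ni + streptavidin beads 50 ng each, 90 min RT; AlphaScreen read.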
Numbers stand for hits; 0 = inactive; ? = inconclusive; - = no result given; [ ] = remark or other dose. Unless noted, calls follow the shape of the dose curve; as a rule, active = well fitted curve in the direction sought with a large enough effect; inconclusive = small, poorly fitted or top-dose-only effect, or another doubt; inactive = no such curve, though single readings can be large; an effect the other way counts as inactive or inconclusive.

SMILES	MBNL1-CUG inh	Six1-Eya2 inh	CtBP-E1A inh	VP16 counter	RORg inh	CBFb-RUNX1 inh
CCOc1ccc(N=Nc2cc(C(C)C)ccc2O)cc1	0[11.5 µM]	?	?	0	0	0
Cn1c(C(=O)N2CCN(C(=O)c3ccco3)CC2)cc2c(=O)n3ccccc3nc21	?	0	?	14µM	0	0
c1ccc(-c2nn[nH]n2)nc1	0	-87.4	-71.5	0	0	0
COc1ccc(-c2nnc(SCC(=O)Nc3ncc(C(F)(F)F)cc3Cl)n2CC(C)C)cc1	0	0	0	0	0	0
COC(OC)C1(CCc2ccccc2)NC(=O)NC1=O (configuration not stated)	-	0	0	-	-	-
O=C(NC(=S)Nc1ccccc1O)c1ccc(Cl)cc1Cl	0	0	0	7.1µM	2.5µM	0
C[C@@H]1ON(C)[C@H]2C[C@H]3c4cc(-c5cccc(F)c5)ccc4CCN3C(=O)[C@@H]12	-	0	0	-	-	-
CC(C)[C@H](NC(=O)OC(C)(C)C)c1cc(C(=O)NCCc2c[nH]c3ccccc23)c(N)s1	-	0	0	-	-	-
Cc1ccc(-n2c(O)c(/C=N/NC(=O)C3COc4ccccc4O3)c3ccccc3c2=O)cc1 (configuration not stated)	-	0	0	3.16µM	3.98µM	0
Cc1c(Cl)cccc1NC(=O)CSc1nc(=O)n(CCCN2CCOCC2)c2c1CCC2	-	0	0	-	-	-
CSc1nnc(NC(=O)c2ccc3c(c2)OCO3)s1	0	0	0	4.5µM	2.5µM	-
Oc1ccc(Nc2nc(-c3ccc(Cl)cc3)cs2)cc1	-	-	-	14µM	?	0
Cc1ccc2nc(NC(=O)c3ccc4c(c3)OCO4)sc2c1	0	0	0	?	7.9µM	0
CCCCN1CC(COCc2ccccc2)Oc2cc(Br)ccc2S1(=O)=O (configuration not stated)	-	0	0	-	-	-
NC(=S)NNc1c(F)c(F)c(F)c(F)c1F	0	0	0	?	12.6µM	0
COc1ccc(-c2cn3nc(SCC(=O)NC4CCCCC4)ccc3n2)cc1	0	0	0	0	0	-
C=CCN1CN(CCc2ccccc2)CNC1=S	-	0	0	15.8µM	1.58µM	0
COc1ccc(NC(C)=O)cc1NC(C)c1nc2sc(C)c(C)c2c(=O)[nH]1 (configuration not stated)	0	0	0	0	10µM	0
CNC(=S)Nc1cccc(Cl)c1C	0	0	0	?	12.6µM	0
O=C(NC(=S)Nc1ncc(Br)cc1Br)c1ccccc1	0	0	0	17.8µM	8.91µM	-
CCn1ccnc1CN1CCCC(C(=O)c2ccc3cc(OC)ccc3c2)C1 (configuration not stated)	0	0	0	1.6µM	0.022µM	0
Cc1nn(-c2nnc(C)c(=O)[nH]2)c(C)c1SCC(=O)Nc1ccc(C(C)C)cc1	0	0	0	0	1.1µM	0
CC(C)(C)NC(=S)N/N=C/c1cccnc1	0	0	0	10µM	5.6µM	0
C/C(=N\NC(=O)CO/N=C(\C)c1cccs1)c1ccc(N)cc1	0	0	0	0	0	0
Cn1cc(C(=O)N/N=C/c2cccs2)c2ccccc21	0	0	0	?	10µM	0
SMILES	MBNL1-CUG inh	Six1-Eya2 inh	CtBP-E1A inh	VP16 counter	RORg inh	CBFb-RUNX1 inh
O=C(CCSc1nnc(-c2ccncc2)o1)Nc1ccccc1	0	0	0	0[0.365 µM]	0	0
CCN(CC(=O)Nc1ccc(NC(C)=O)cc1)C(=O)c1ccc(N2CCCC2)c([N+](=O)[O-])c1	-	0	0	-	-	-
O=C1N/C(=C\c2ccc(O)cc2)C(=O)c2ccccc21	?	0	0	10µM	?	0
CCCn1c(C(O)c2ccc(C)cc2)nc2ccccc21 (configuration not stated)	0	0	-	?	2.8µM	-
CCC(=O)c1ccc(OCC(=O)N2CCN(c3ncccn3)CC2)cc1	-	0	0	-	-	-
CC(=O)Nc1ccc(N=NC2C(=O)N(C(N)=S)N=C2C)cc1 (configuration not stated)	?	0	0	8.91µM	5.01µM	-
C=CCn1c(O)c(N=NC(=O)OCC)c2ccccc21	?	0	0	?	0	0
O=C(CCc1ccccc1)NNC(=S)NCCc1ccccc1	0	0	0	?	7.9µM	-
COc1cc(OC)cc(C(=O)Nc2cccc(C(C)=O)c2)c1	0	0	0	0	?	0
COc1cc(F)ccc1-c1cc(C(=O)Nc2ccc(NC(C)=O)cc2)[nH]n1	-	0	0	-	-	-
O=C(CCS(=O)(=O)c1ccc(F)cc1)Nc1nnc(-c2ccc(F)cc2)o1	-	0	0	-	-	-
CC(C)NC(=O)C1(C)CCN1Cc1ccc(C(F)(F)F)cc1 (configuration not stated)	-	0	0	-	-	-
CC(=O)N1CCCc2cc(S(=O)(=O)Nc3cccc(C)c3C)ccc21	0	0	0	0	0	-
O=C(NC1CCNCC1)C1CC1	0	0	-	0	0	0
O=C(NNC(=S)NC(=O)c1ccc(Br)cc1)c1cccc([N+](=O)[O-])c1	0	0	-	?	14.1µM	-
Cc1cccc(Cl)c1NC(=S)NN	0	0	0	?	5.01µM	0
COCc1nnc(NC(=O)COc2ccc3c(c2)OCO3)s1	0	0	0	0	0	-
Cc1ccc(-n2c(-c3ccccc3)c[nH]c2=S)cc1	0	0	0	6.3µM	2.2µM	0
CC1(C)CC(NC(=O)c2cc(S(=O)(=O)N3CCOCC3)c(Cl)cc2Cl)CC(C)(C)N1	-	0	0	-	-	-
CCc1cccc(NC(=O)CS(=O)Cc2nc(-c3ccc(C)cc3)oc2C)c1 (configuration not stated)	0	0	0	0	11µM	0
O=C(Nc1nnc(-c2ccccc2)o1)c1cc(Cl)sc1Cl	-	0	0	1.3µM	2.2µM	0
COc1cc(OC)cc(-c2nnc(NC(=O)Cc3ccc(F)cc3)o2)c1	0	0	0	0.63µM	0.71µM	-
Cc1nc2[nH]c(=S)[nH]c(=O)c2nc1C	-	0	0	-	-	-
O=C1Nc2c(Br)cccc2C1=O	-	0	0	-	-	-
Cc1ccc(C(=O)c2ccccc2C(=O)O)c(O)c1	0	0	0	0	0	0
NC(=O)NC(=O)CC1S/C(=N/N=C/c2ccccc2)NC1=O (configuration not stated)	0	0	0	0	0	0
Cc1cc(C)nc(NC(=S)Nc2cccc(F)c2)c1	-	0	0	7.1µM	1.8µM	0
COC(=O)N1N=C(c2ccccc2)CC1(O)C(F)(F)F (configuration not stated)	0	0	0	0	0	0
O=C(CN1CCN(S(=O)(=O)c2ccc(F)cc2)CC1)Nc1ccnn1C1CCCC1	-	0	0	-	-	-
CC(C)(C)c1ccc(NC(=O)CN2C(=O)NC(C)(C3CC3)C2=O)cc1 (configuration not stated)	-	0	0	-	-	-

Screening results (PubChem BioAssay)
